Laboratory results published in PubChem BioAssay (NCI).
“And” between values parts separate entries of the source, which are not always exact repeats. Identical values can stand only once. About 83,000 compounds went through this panel and 20% of them were active in at least one assay; those are over-represented in the sample as a whole.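 For each line, cells grew in 96-well plates with the test compound present at a single concentration for 48 hours.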 A number with no mark means an inactive call. The source made the active and inactive calls.

test system: A498 renal; assay: NCI-60 one-dose screen, 48 h (100 = growth as untreated, 0 = no growth, -100 = all killed); conditions: 10 µM
Experimental: Growth inhibition of the A498 human tumor cell line is measured as a screen for anti-cancer activity. Cells are grown in 96 well plates and exposed to the test compound for 48 hours. Compounds are tested at a single concentration, which is 10^-5 M for most compounds. The reported endpoint is percent growth (GI% or GIPRCNT), where numbers from 0 - 100% represent growth inhibition, and numbers from -100% - 0 represent cell death. For example, a value of 40 represents 60% growth inhibition. A value of 0 means no net growth occurred over the course of the experiment. A value of -40 indicates 40% of cells at the beginning of the experiment died by the end of the experiment. A value of -100 means all cells are dead at the end of the experiment.
NCI-60 Human Tumor Cell Lines Screen was performed using the standard one-dose NCI protocol, which is described in more detail at https://dtp.cancer.gov/discovery_development/nci-60/default.htm.
Compounds with GIPRCNT values below 10 were considered active. Activity score was based on GIPRCNT using the following formula: […]
Score is 0 for GIPRCNT values of 100 or above, 50 for GIPRCNT values of 0, and 100 for GIPRCNT values of -100.

| SMILES | growth |
| --- | --- |
| S=c1nc[nH]c2nc[nH]c12 | 71.1% |
| CS/C(=C\c1ccc(C(=O)c2ccc(C)cc2)n1C)S(C)=O (stereo not given) | 108% |

same assay, conditions: 10 µM unless noted

| SMILES | growth |
| --- | --- |
| CCOC(=N)c1ccc(C(=N)OCC)cc1 | 90.6% |
| O=C1c2cccnc2-c2ncccc21 | 103% [100 µM] |
| O=C1C=CC[C@H](/C=C/c2ccccc2)O1 | -18.3% (active) and -10.1% (active) |
| Cc1ccc([N+](=O)[O-])cc1Br | 88.5% |
| CN1C2C=CC(=O)C1C1C(=O)N(c3ccccc3)C(=O)C12 (stereo not given) | 106% |
| CCOC(=O)c1ccc(N2C(=O)C(Cl)(c3ccccc3)C2c2ccco2)cc1 (stereo not given) | 88.8% |
| CCNCc1ccccc1 | 97.4% |
| Nc1ccc(O)c(C(=O)O)c1 | 108% and 88% |
| COc1ccc(CCO)cc1 | 97.2% |
| COc1ccccc1OCC(O)CO (stereo not given) | 98% and 87.8% |
| C/C=C(/C(=O)NC(N)=O)C(C)C | 102% |
| C#CCOC(=O)C(N)CS (stereo not given) | 128% |
| ON=C(C1CCCCC1)C1CCCCC1 | 94.7% |
| COC(=O)C(Cc1cn(C(C)=O)c2ccccc12)P(=O)(OC)OC (stereo not given) | 115% |
| CN(C)C(=S)N(C)C | 120% |
| COc1ccc2oc3cc(NCCN(C)C)ccc3c(=O)c2c1 | 121% and 85.7% |
| CCN(CC)CCNC(=O)c1ccc(NCN2C(=O)NC(c3ccccc3)(c3ccccc3)C2=O)cc1 | 81.1% and 205% |
| C=CCN1C(=O)c2ccccc2C1=O | 92% |

| SMILES | growth |
| --- | --- |
| O=C(c1ccc(Cl)cc1)C1C(c2ccccc2)C1[N+](=O)[O-] (stereo not given) | 86.3% |
| CC1OS(=O)OC1C (stereo not given) | 101% and 105% |
| CC1NC(C)c2ccc3ccccc3c2O1 (stereo not given) | 84.8% |
| COc1cc(NCCCCCNC(C)C)c2ncccc2c1 | 77.2% |
| Nc1ccc(Cl)c(S(=O)(=O)O)c1 | 84% |
| CCOP(=O)(OCC)/C(C#N)=C/c1c(C)[nH]c2ccccc12 | 116% |
| Cc1ccc(N)cc1S(=O)(=O)O | 113% |
| COc1ccc(/C=C/C(=O)O)cc1OC | 104% |
| CC(O)CCNC(c1ccccc1)C(O)c1ccccc1 (stereo not given) | 103% |
| O=C(c1ccccc1)C1(Br)CCCCC1 | 102% |
| CC(C)=NOC(C)C(=O)O (stereo not given) | 89.2% |
| Nc1ccccc1SC1CC(=O)N(c2ccc(I)cc2)C1=O (stereo not given) | 108% |
| COCCCNC1=C(C#N)C(=O)NC(c2cccs2)S1 (stereo not given) | 133% |
| CCCCCCC(C)CC1=C(O)c2ccccc2C(=O)C1=O (stereo not given) | 54.3% |
| C/C(CC(C)C)=N/NC(N)=S | 87.6% |
| O=C(Nc1ccccc1)OCC(CN1CCCCC1)OC(=O)Nc1ccccc1 (stereo not given) | 79.5% and 68.7% |
| OC1CCCN(Cc2ccccc2)C1 (stereo not given) | 96.2% |
| COC(=O)c1nc(N)nc(C(=O)OC)c1C(=O)c1cccc2ccccc12 | 105% |

same assay, conditions: 50 µM

| SMILES | growth |
| --- | --- |
| S=c1nc[nH]c2nc[nH]c12 | 47.5% |

same assay, conditions: 100 µM

| SMILES | growth |
| --- | --- |
| CS/C(=C\c1ccc(C(=O)c2ccc(C)cc2)n1C)S(C)=O (stereo not given) | 109% |
